Shown are actives, neighbours in structure and some others; about 4.2% of the full set was active somewhere.
Mito fusion act – qHTS Assay for Small Molecule Inhibitors of Mitochondrial Division or Activators of Mitochondrial Fusion; S. cerevisiae fusion-defective mutant growth rescue, CellTiterGlo 48 h; Potency, µM (series often up to 46.1 µM), without a hit: at the highest dose growth rescue (activation), most hits filed as activators; 320,000 tested, 0.23% active; note: % of control where 0% means no effect; nearly all actives have a fitted effect of over 45% in size
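Growth-rescue viability read-out: after 48 h at the non-permissive 37C in glycerol/ethanol YPEG, yeast mitochondrial fusion mutants are measured by CellTiterGlo luminescence; compounds (23 nl pinned per well) restoring growth score as division inhibitors or fusion activators.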
A-T KAP1 phos – qHTS Assay for Identifying a Potential Treatment of Ataxia-Telangiectasia; F2112 A-T fibroblasts, KAP-1 phosphorylation AlphaLISA; neocarzinostatin DNA damage 30 min before lysis; Potency, µM (top dose mostly 57.5 µM), inactives show at the highest dose activation, usual class: activators; 320,000 tested, 0.19% active; AID 485349, 2010; note: % of control where 0% means no effect; nearly all actives have a fitted effect of over 45% in size
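hTERT-immortalized A-T patient fibroblasts (F2112), 500 cells/well in OPTI-MEM, 1% FBS, got compounds for 60 min, then NCS for 30 min at 37C. Lysates were then assayed for phospho-KAP-1 by AlphaLISA (anti-pKAP1 donor, anti-KAP1 acceptor beads), 6 hr at 25C.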
Integrin act MD – qHTS for Activators of Integrin-Mediated Alleviation for Muscular Dystrophy; alpha7betagal myoblasts, beta-gal FDG fluorescence, 48 h; Potency, µM (titrated, usually from 38.3 µM), for inactives: top-dose activation, actives largely listed as activators; 350,000 tested, 0.064% active;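 note: 100% = response of the positive control SU9516; nearly all actives have a fitted effect of over 60% in size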
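alpha7betagal+/- myoblasts (passage 13, 250/well) treated 48 h at 37C with compounds at 1:260 dilution of DMSO stock. Lysed, then beta-galactosidase activity read as FDG fluorescence (ex 480/em 540) after 30 min, with pre-read for autofluorescence.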
SW480 rereplic – A quantitative high throughput screen for small molecules that induce DNA re-replication in SW480 colon adenocarcinoma cells; SW480 DNA re-replication, Hoechst DNA content imaging, 48 h; 340,000 tested, 1.8% active; Potency, µM (titrated, usually from 46.1 µM), without a hit: top-dose re-replication activation, usual class: activators; note: % of control where 0% means no effect; nearly all actives have a fitted effect of over 55% in size
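Quantitative HTS format with DMSO vehicle controls; 48 hr drug incubation at 37 C, then 40 min Hoechst staining and scanning imager measurement at 405 nm excitation.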
MCF10A rerep – A quantitative high throughput screen for small molecules that induce DNA re-replication in MCF 10a normal breast cells; MCF 10A DNA re-replication, Hoechst nuclear intensity, 48 h; Potency, µM (highest dose often 46.1 µM), inactives show top-dose activity, positive = re-replication, usual class: activators; 350,000 tested, 2.9% active; AID 624296, 2012; note: % of control where 0% means no effect; nearly all actives have a fitted effect of over 50% in size
Numbers without * were called inactive; ? = inconclusive; nt = not tested or not shown; ! = repeats disagree; [ ] = remark or other dose. Calls come from the whole dose curve; as a rule, active = well fitted activation curve with a large enough effect; inconclusive = small, poorly fitted or top-dose-only effect; inactive = no such curve, though single readings can be large or run the other way. Potency is the fitted concentration of half-maximal effect.

SMILES	Mito fusion act	A-T KAP1 phos	Integrin act MD	SW480 rereplic	MCF10A rerep
C[C@H](N)Cc1cccc(C(F)(F)F)c1	-6%	nt	nt	nt	nt
COCCCNC(=O)c1c(NC(=O)c2ccccc2)n(Cc2ccccc2)c2nc3ccccc3nc12	nt	nt	16%	1.3µM*	?
CCOc1ccc(N=Cc2c(O)n(Cc3ccccc3)c(=S)[nH]c2=O)cc1	2%	-8%	14%	-9%	-24%
CC(CCC(=O)O)C1CCC2C3C(=O)C[C@@H]4CC(=O)CC[C@@]4(C)C3CC(=O)[C@]12C (stereo partly specified)	nt	nt	nt	?	10%
CCOC(=O)C1CCN(/C=C2/C(=O)NC(=O)N(c3ccc(OCC)cc3)C2=O)CC1	-4%	-3%	?	1%	5.8µM*
O=c1c2ccccc2c(C=Nc2ccc(O)cc2)c(O)n1Cc1ccccc1	-2%	-14%	-32%	21µM*	?
O=C1NC(=O)C(=Cc2ccccc2OCCOc2ccc([N+](=O)[O-])cc2)C(=O)N1	0%	-3%	-24%	?	18µM*
C[C@]12CCC3C(CCC4=C(Cl)C(=O)CC[C@@]43C)C1CCC2O (stereo partly specified)	nt	nt	nt	-10%	19%
CC1CCN(C(=O)c2ncn(C)c2C(=O)N2CCC(C)CC2)CC1	nt	-3%	-20%	-5%	5%
CC(=O)OC(C)(C)/C=C/C(=O)C(C)(O)C1C(O)CC2(C)C3CC=C4C(CC(O)C(=O)C4(C)C)C3(C)C(=O)CC12C (stereo unspecified)	nt	nt	?	0.012µM*	?
NC(N)=N/N=C/c1cn(-c2ccccc2)nc1-c1cccs1	-7%	-2%	-77%	-19%	7.3µM*
O=c1c2ccccc2nc(-c2cccs2)n1-c1ccccc1	3%	-2%	-16%	-4%	19%
CC(C)N(Cc1ccco1)/N=C/c1c(O)n(Cc2ccccc2)c(=O)[nH]c1=O	-7%	40µM*	25%	-24%	?
CCC(=O)Nc1ccc(C(=O)OCc2ccccc2Cl)cc1	15%	0%	-34%	2%	?
CC12CCC3C(CC=C4CC(O)CCC43C)C1C/C(=C\c1ccccc1F)C2=O (stereo unspecified)	-14%	23%	-54%	8%	6.5µM*
COc1ccc(CNc2oc(-c3cccc4ccccc34)nc2P(=O)(OC)OC)cc1	?	32%	-11%	18µM*	21µM*
O=c1[nH]c(=O)n(Cl)c(=O)n1Cl	nt	nt	nt	0%	1%
NP(=O)(Oc1ccccc1Cl)Oc1ccccc1Cl	-10%	1%	2%	-25%	0.65µM*
Cn1c(=O)oc2cc(S(=O)(=O)N3CCC(C(=O)N4CCN(c5ccc(F)cc5)CC4)CC3)ccc21	-5%	7%	-10%	?	?
CN(C(=O)CSc1nnc(COc2ccccc2F)n1N)C1CCCCC1	-1%	0%	-5%	-31%	-25%
CCC1CCCCN1CCCNS(=O)(=O)c1ccc2c(c1)oc(=O)n2C (stereo unspecified)	?	31%	-20%	9%	?
C=CCOC(Cn1ccnc1)c1ccc(Cl)cc1Cl (stereo unspecified)	25µM*	0%	17%	-8%	?
CCS(=O)(=O)N1CCN(C2CCC(C)CC2)CC1 (stereo unspecified)	-2%	4%	2%	?	5%
C=CCn1c(O)c(C(C)=Nc2ccc(N(C)C)cc2)c(=O)[nH]c1=O	0%	-7%	-9%	?	?
Cn1c(=O)oc2cc(S(=O)(=O)N3CCC(C(=O)N4CC=C(c5ccccc5)CC4)CC3)ccc21	0%	18%	4%	?	13%
SMILES	Mito fusion act	A-T KAP1 phos	Integrin act MD	SW480 rereplic	MCF10A rerep
C[C@@]12CC[C@H]3[C@@H](CC[C@@H]4C[C@H]5S[C@H]5C[C@]43C)[C@H]1CC[C@H]2O	nt	nt	nt	-1%[20.6 µM]	10%[20.6 µM]
C=CCn1c(O)c(C(C)=Nc2ccc(N(CC)CC)cc2)c(=O)[nH]c1=O	-3%	-6%	-30%	15µM*	?
CCOP(=O)(OCC)c1nc(-c2ccc(Cl)cc2)oc1NCc1ccccc1	22%	14%	-5%	-16%	2%
CC(=O)OC1C[C@H](O[C@@H]2C(O)C[C@H](O[C@@H]3C(O)C[C@@H](OC4CC[C@]5(C)C(CCC6C5CC(O)[C@@]5(C)C(C7=CC(=O)OC7)CC[C@@]65O)C4)OC3C)OC2C)O[C@H](C)[C@H]1O[C@H]1OC(CO)C(O)C(O)C1O (stereo partly specified)	nt	nt	nt	?	0.12µM*
Cc1cc(=O)oc2c1c(C)nn2-c1nn[nH]n1	-1%	-7%	23%	?	?
COCCOC(=O)c1c(N)n(Cc2ccccc2)c2nc3ccccc3nc12	-3%	10%	-8%	25%	2%
COC(=O)c1sccc1NC(=O)c1ccc(C#N)cc1	4%	6%	13%	?	5%
CC(C)N1C(=O)/C(=C/C=C/c2ccco2)C(=O)N(Cc2ccco2)C1=O	1%	14%	-20%	?	9.2µM*
CCCOC(=O)c1c(N)n(Cc2cccs2)c2nc3ccccc3nc12	14%	7%	-25%	?	21µM*
CCN(CC)P(=O)(Nc1ccc([N+](=O)[O-])cc1)c1c(C)nn(CCC#N)c1NC(=O)c1ccc(Cl)cc1Cl (stereo unspecified)	7%	-1%	0%	9%	-1%
O=c1nc(/C=C/c2ccc(Cl)cc2Cl)cc(C(F)(F)F)[nH]1	-4%	14%	0%	-9%	6.5µM*
CC(=O)OC(C)(C)/C=C/C(=O)[C@](C)(O)[C@H]1[C@H](O)C[C@@]2(C)[C@@H]3CC=C4[C@H](C[C@H](O)C(=O)C4(C)C)[C@]3(C)C(=O)C[C@]12C	2%	?	-36%	?	?
CCOC(=O)c1c(-n2c(C)cc(C=C3C(=O)NC(=S)NC3=O)c2C)sc2c1CCCC2	9%	-7%	-17%	?	18µM*
Cc1cccc(N2CCN(C(=O)CCNS(=O)(=O)c3ccc4c(c3)oc(=O)n4C)CC2)c1C	20µM*	8%	22%	?	?
CCCCCn1c(N)c(C(=O)NCc2cccs2)c2nc3ccccc3nc21	2%	25%	-37%	2.6µM*	5.2µM*
CCOc1ccc(N(CC)S(=O)(=O)c2ccc3c(c2)oc(=O)n3C)cc1	16%	2%	4%	-12%	?
Cn1c(=O)oc2cc(S(=O)(=O)N3CCc4ccccc43)ccc21	-1%	1µM*	-9%	-3%	?
CCCCn1c(N)c(C(=O)NCc2cccs2)c2nc3ccccc3nc21	-3%	21%	-29%	3.3µM*	1.2µM*

Assay outcomes deposited in PubChem BioAssay by National Center for Advancing Translational Sciences (NCATS).
